Seven molecules from PubChem BioAssay (EPA / NIEHS) can be followed below.

Assay [1] concerns the target Retinoic acid receptor RXR-alpha (Homo sapiens) (UniProt P19793). Kind of assay: ATG_RXRa_TRANS: Attagene TRANS-FACTORIAL HepG2 Assay for human Retinoid X Receptor alpha (RXRa) (AID 2283012; active = hit-call score of the fitted dose curve at least 0.9, where 1 is the maximum). An outline of the steps: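 Chimeric NR-GAL4 trans-activation in HepG2, 24 h treatment; reporter transcripts quantified by fluorescence on capillary electrophoresis, analysed for upward change from DMSO.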

Assay [2] addresses human Retinoid X Receptor beta (RXRb), RXRB (gene 6257) (UniProt P28702). Kind of assay: ATG_RXRb_TRANS: Attagene TRANS-FACTORIAL HepG2 Assay for human Retinoid X Receptor beta (RXRb) (AID 2283013; active = hit-call score of the fitted dose curve at least 0.9, where 1 is the maximum). An outline of the steps:
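After a 24 h incubation with test chemical, transfected HepG2 cells carrying NR-Gal4 fusions and GAL4-UAS reporter transcription units yield RNA whose reporter cDNA is FAM-labelled, HpaI-cut and sized by capillary electrophoresis; increases over DMSO are scored.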

Read-out in assay [3]: E-selectin (Homo sapiens) (UniProt P16581)
Kind of assay: BSK_3C_Eselectin: BioMAP Diversity Plus: 3C Assay for Eselectin Biomarker Activity (AID 2283015).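 Also: cell surface E-selectin protein quantified by ELISA 24 h after dosing.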 Conditions: primary human endothelial cells (HUVEC); actives raise or lower the signal. In a few lines: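 Human vascular endothelium from umbilical vein is exposed to test chemicals for 24 h. E-selectin levels are read by ELISA and compared with DMSO controls.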

Read-out in assay [4]: Interleukin-1 alpha (IL1a), IL1A (gene 3552)
Put plainly: BSK_BE3C_IL1a: BioMAP Diversity Plus: BE3C Assay for Interleukin-1 alpha (IL1a) Biomarker Activity (AID 2283016). The settings on record: primary human bronchial epithelial cells; actives raise or lower the signal. In a few lines:
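Measured in human lung primary bronchial epithelial cells: IL-1a by ELISA at 24 h after dosing, with bidirectional fitting against DMSO.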

Read-out in assay [5]: Monocyte Chemoattractant Protein-1 (MCP1), CCL2 (gene 6347)
Kind of assay: BSK_3C_MCP1: BioMAP Diversity Plus: 3C Assay for Monocyte Chemoattractant Protein-1 (MCP1) Biomarker Activity (AID 2283017). The settings on record: primary human endothelial cells (HUVEC); actives raise or lower the signal. An outline of the steps: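 Endothelial cells from human umbilical vein are dosed with chemical, cultured 24 h, then assayed for MCP-1 by ELISA; both increases and decreases are modelled against DMSO controls.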

Read-out in assay [6]: Monocyte Chemoattractant Protein-1 (MCP1), CCL2 (gene 6347)
Put plainly: BSK_4H_MCP1: BioMAP Diversity Plus: 4H Assay for Monocyte Chemoattractant Protein-1 (MCP1) Biomarker Activity (AID 2283018). The settings on record: primary human endothelial cells (HUVEC); actives raise or lower the signal. In a few lines: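 Primary human umbilical vein endothelium is exposed to chemical for 24 h before MCP-1 is assayed by ELISA. Concentration-response fitted bidirectionally relative to DMSO.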

Read-out in assay [7]: Interleukin-8 (IL8), CXCL8 (gene 3576)
Put plainly: BSK_3C_IL8: BioMAP Diversity Plus: 3C Assay for Interleukin-8 (IL8) Biomarker Activity (AID 2283020). Conditions: primary human endothelial cells (HUVEC); actives raise or lower the signal. In a few lines: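 Using DMSO-treated wells as the baseline, bidirectional curve fitting was applied to ELISA-measured IL-8 from human umbilical vein endothelial cultures sampled 24 h after compound addition.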

Read-out in assay [8]: Monokine induced gamma interferon (MIG), CXCL9 (gene 4283)
Kind of assay: BSK_3C_MIG: BioMAP Diversity Plus: 3C Assay for Monokine induced gamma interferon (MIG) Biomarker Activity (AID 2283021). Conditions: primary human endothelial cells (HUVEC); actives raise or lower the signal. In a few lines: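 ELISA-measured MIG in dosed HUVEC 3C cultures at 24 h, analysed by bidirectional fitting with DMSO defining baseline activity.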

Assay [9] is described as follows: BSK_3C_SRB: Viability Assessment in the BioMAP Diversity Plus: 3C Assay (AID 2283023).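 Also: fitted both ways against DMSO so a hit may be signal rise or drop.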 Conditions: primary human endothelial cells (HUVEC). In a few lines: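 Cells were dosed with chemical, cultured 24 h, fixed with 10% TCA, stained with 0.1% SRB and read at 560 nm. Human umbilical vein endothelium was used; DMSO served as negative control and baseline.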
Read-out in assay [10]: Matrix Metallopeptidase 1 (MMP1), MMP1 (gene 4312)
Put plainly: BSK_BE3C_MMP1: BioMAP Diversity Plus: BE3C Assay for Matrix Metallopeptidase 1 (MMP1) Biomarker Activity (AID 2283024). Conditions: primary human bronchial epithelial cells; actives raise or lower the signal. An outline of the steps: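 In this multiplexed primary-cell system, human bronchial epithelium received chemicals for 24 h before an ELISA for MMP1. Values reflect bidirectional fits normalised to the DMSO baseline.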

A short description of assay [11]: BSK_3C_Vis: BioMAP Diversity Plus: 3C Assay for Morphology Visualization (AID 2283025).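 Also: fitted both ways so gain or loss versus DMSO counts.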 Conditions: primary human endothelial cells (HUVEC). In a few lines:
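Light-microscopy morphology readout, 24 h exposure, human primary umbilical vein endothelium; analysed relative to DMSO with bidirectional fitting.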

Read-out in assay [12]: Pselectin, SELP (gene 6403)
Kind of assay: BSK_4H_Pselectin: BioMAP Diversity Plus: 4H Assay for Pselectin Biomarker Activity (AID 2283026). The settings on record: primary human endothelial cells (HUVEC); actives raise or lower the signal. An outline of the steps: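 Bidirectional fits against DMSO gave the endpoint. Cells: primary human umbilical vein endothelium, chemical-treated for 24 h before ELISA detection of P-selectin.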

Assay [13] can be described thus: BSK_4H_SRB: Viability Assessment in the BioMAP Diversity Plus: 4H Assay (AID 2283027).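 Also: cells exposed to compound for 24 h before staining.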 Conditions: primary human endothelial cells (HUVEC). In a few lines: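 Cytotoxicity read-out in primary human endothelial cells: after 24 h compound exposure, cells were TCA-fixed (10%), stained with 0.1% SRB and absorbance taken at 560 nm. Values fitted in both directions relative to DMSO.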

Read-out in assay [14]: Thrombomodulin, THBD (gene 7056)
Put plainly: BSK_3C_Thrombomodulin: BioMAP Diversity Plus: 3C Assay for Thrombomodulin Biomarker Activity (AID 2283029). Conditions: primary human endothelial cells (HUVEC); actives raise or lower the signal. In a few lines:
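In a multiplexed primary-cell system, human umbilical vein endothelium received chemical and was assayed 24 h later for thrombomodulin by ELISA. Parallel cultures were SRB-stained (0.1% SRB after 10% TCA fixation, read at 560 nm) to flag cytotoxicity.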

Read-out in assay [15]: Urokinase-type plasminogen activator receptor (uPAR), PLAUR (gene 5329)
Kind of assay: BSK_4H_uPAR: BioMAP Diversity Plus: 4H Assay for Urokinase-type plasminogen activator receptor (uPAR) Biomarker Activity (AID 2283030). The settings on record: primary human endothelial cells (HUVEC); actives raise or lower the signal. In a few lines:
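Chemicals are dosed onto human vascular endothelial primary cells (umbilical vein). After 24 h, uPAR is read by ELISA. Gain or loss of signal is fitted relative to DMSO.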

Read-out in assay [16]: Vascular endothelial growth factor receptor 2 (Homo sapiens) (UniProt P35968)
Put plainly: BSK_4H_VEGFRII: BioMAP Diversity Plus: 4H Assay for Vascular endothelial growth factor receptor 2 (VEGFR2) Biomarker Activity (AID 2283031). The settings on record: primary human endothelial cells (HUVEC); actives raise or lower the signal. An outline of the steps: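 VEGFRII levels on human vascular endothelial primary cells were determined by ELISA at 24 hours post-dosing, with gain- or loss-of-signal fitted against DMSO controls.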

Read-out in assay [17]: Human Leukocyte Antigen - DR isotype (HLADR), HLA-DRA (gene 3122)
Put plainly: BSK_3C_HLADR: BioMAP Diversity Plus: 3C Assay for Human Leukocyte Antigen - DR isotype (HLADR) Biomarker Activity (AID 2283019).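 Also: ELISA of cell-surface HLA-DR on HUVEC 24 h after dosing.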 Conditions: primary human endothelial cells (HUVEC); actives raise or lower the signal. In a few lines:
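Endothelial cells from human umbilical vein are treated with test chemical; after 24 h, HLA-DR levels are measured by ELISA. Data are fitted in both directions using DMSO as the baseline.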

In assay [18] the target is human Vitamin D Receptor (VDR), VDR (gene 7421) (UniProt P11473). Kind of assay: ATG_VDR_TRANS: Attagene TRANS-FACTORIAL HepG2 Assay for human Vitamin D Receptor (VDR) (AID 2283022; active = hit-call score of the fitted dose curve at least 0.9, where 1 is the maximum). In a few lines: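 Fluorescence of labelled reporter cDNA fragments, resolved by capillary electrophoresis, gives mRNA induction after 24 h treatment of HepG2 cells carrying transfected Gal4-fusion reporter units. Activity is fitted in the positive direction with DMSO as baseline.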
Sequence of human Vitamin D Receptor (VDR), VDR (gene 7421) (P11473 whole entry, looked up, the tested form may be a part): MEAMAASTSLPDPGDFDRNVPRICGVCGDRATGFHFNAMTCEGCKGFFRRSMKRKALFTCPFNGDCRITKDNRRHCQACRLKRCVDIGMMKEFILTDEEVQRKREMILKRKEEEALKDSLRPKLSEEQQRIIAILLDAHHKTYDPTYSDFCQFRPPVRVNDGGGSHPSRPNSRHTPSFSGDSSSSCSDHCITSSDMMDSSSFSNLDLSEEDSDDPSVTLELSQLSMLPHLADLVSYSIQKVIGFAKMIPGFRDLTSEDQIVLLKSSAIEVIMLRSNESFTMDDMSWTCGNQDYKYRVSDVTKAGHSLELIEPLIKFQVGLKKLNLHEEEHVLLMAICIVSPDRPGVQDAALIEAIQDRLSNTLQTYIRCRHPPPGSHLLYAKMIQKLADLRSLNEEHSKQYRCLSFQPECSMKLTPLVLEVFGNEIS

The nature of assay [19]: BSK_BE3C_SRB: Viability Assessment in the BioMAP Diversity Plus: BE3C Assay (AID 2283028). Conditions: primary human bronchial epithelial cells. In a few lines: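 Overt cytotoxicity was assessed as total protein in confluent human primary bronchial epithelial cultures 24 h after chemical addition, using 0.1% sulforhodamine B staining read at 560 nm.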

Each structure is given as a SMILES string. Results filed as inconclusive are left out. Calls of active or inactive are those of the source. The calls were made as follows, unless noted: active = hit-call score of the fitted dose curve at least 0.9, where 1 is the maximum; inactive = score below 0.9.

Sequence of Retinoic acid receptor RXR-alpha (Homo sapiens) (P19793 whole entry, looked up, the tested form may be a part): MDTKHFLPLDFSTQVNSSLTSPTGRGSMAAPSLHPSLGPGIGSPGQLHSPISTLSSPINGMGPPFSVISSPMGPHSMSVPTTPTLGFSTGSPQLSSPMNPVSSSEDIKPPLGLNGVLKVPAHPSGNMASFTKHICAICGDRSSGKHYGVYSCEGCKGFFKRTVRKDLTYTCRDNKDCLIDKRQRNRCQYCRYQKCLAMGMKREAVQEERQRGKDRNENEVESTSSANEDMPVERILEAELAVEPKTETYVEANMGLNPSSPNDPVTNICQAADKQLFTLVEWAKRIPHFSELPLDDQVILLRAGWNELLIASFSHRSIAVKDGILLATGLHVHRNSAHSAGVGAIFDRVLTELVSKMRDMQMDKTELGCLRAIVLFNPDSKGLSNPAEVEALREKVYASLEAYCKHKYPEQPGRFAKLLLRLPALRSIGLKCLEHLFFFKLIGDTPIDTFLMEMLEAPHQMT
Sequence of human Retinoid X Receptor beta (RXRb), RXRB (gene 6257) (P28702 whole entry, looked up, the tested form may be a part): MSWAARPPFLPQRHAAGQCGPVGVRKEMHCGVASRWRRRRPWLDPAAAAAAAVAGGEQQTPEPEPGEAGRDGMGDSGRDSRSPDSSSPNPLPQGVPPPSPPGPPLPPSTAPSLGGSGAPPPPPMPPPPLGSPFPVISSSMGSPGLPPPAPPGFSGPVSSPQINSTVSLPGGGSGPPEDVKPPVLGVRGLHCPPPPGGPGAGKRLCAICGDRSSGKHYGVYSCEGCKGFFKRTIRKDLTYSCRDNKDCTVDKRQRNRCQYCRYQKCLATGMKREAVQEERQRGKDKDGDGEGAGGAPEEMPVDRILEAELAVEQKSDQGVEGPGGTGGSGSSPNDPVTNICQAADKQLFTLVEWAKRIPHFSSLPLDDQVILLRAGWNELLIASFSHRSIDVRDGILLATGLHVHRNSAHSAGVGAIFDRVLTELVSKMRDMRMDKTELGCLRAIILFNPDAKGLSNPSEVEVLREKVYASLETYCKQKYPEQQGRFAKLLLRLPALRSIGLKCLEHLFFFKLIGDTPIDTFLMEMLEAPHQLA
Sequence of E-selectin (Homo sapiens) (P16581 whole entry, looked up): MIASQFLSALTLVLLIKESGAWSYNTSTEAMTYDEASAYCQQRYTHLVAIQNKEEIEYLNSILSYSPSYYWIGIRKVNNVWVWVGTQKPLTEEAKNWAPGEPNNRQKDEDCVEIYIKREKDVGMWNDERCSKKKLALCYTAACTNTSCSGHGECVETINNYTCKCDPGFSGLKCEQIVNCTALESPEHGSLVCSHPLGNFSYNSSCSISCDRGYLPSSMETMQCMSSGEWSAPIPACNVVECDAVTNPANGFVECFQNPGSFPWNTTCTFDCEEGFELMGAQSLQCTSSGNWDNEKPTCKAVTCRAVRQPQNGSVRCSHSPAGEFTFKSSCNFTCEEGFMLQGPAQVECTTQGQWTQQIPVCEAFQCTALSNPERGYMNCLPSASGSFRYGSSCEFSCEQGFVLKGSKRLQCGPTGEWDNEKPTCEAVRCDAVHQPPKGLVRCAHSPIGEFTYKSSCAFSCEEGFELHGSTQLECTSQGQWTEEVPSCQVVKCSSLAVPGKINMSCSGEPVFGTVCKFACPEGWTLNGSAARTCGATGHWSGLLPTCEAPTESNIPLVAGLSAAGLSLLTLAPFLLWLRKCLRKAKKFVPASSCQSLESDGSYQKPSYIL

With `CC(=O)Oc1ccccc1C(=O)O`, the AC50 was 127 µM (active) in assay [1], 8.23 µM (active) in assay [2] and 0.412 µM (active) in [15]. Further, the outcome in assay [3], in [4], in assay [5], in [6], in assay [7] and in assay [8] was inactive. In addition, the outcome in assay [9], in assay [10], in assay [11], in assay [12], in assay [13] and in assay [14] was inactive. The result in [16] was inactive.

As for `COc1ccc2c(c1)c(CC(=O)O)c(C)n2C(=O)c1ccc(Cl)cc1`, the molecule was called inactive in assay [1], in [3], in [4], in [5], in assay [6] and in assay [17]. Moreover, the outcome in assay [7], in [8], in [18], in [9], in assay [11] and in assay [12] was inactive. The outcome in assay [13], in [19], in [14], in [15] and in assay [16] was inactive. Besides, the AC50 in assay [10] is 7.79 µM (active).

Turning to `CCCCCC(=O)O`, the molecule was called inactive in assay [1], in assay [2], in assay [3], in [4], in assay [5] and in assay [6]. Besides, the result in [7], in assay [8], in assay [18], in assay [9], in assay [10] and in assay [11] was inactive. In addition, the result in [12], in assay [13], in assay [19], in assay [14], in assay [15] and in [16] was inactive.

For `Cc1nc(C)nc(N2C[C@@H](C)N(c3ccnc([C@@H](C)O)n3)[C@@H](C)C2)n1`, the molecule was called inactive in [1], in assay [3], in assay [4], in assay [5], in assay [6] and in assay [17]. Further, the result in assay [7], in assay [8], in [18], in assay [9], in assay [10] and in assay [11] was inactive. The outcome in assay [12], in assay [13], in [19], in assay [14], in assay [15] and in [16] was inactive.

With `COc1cc(S(=O)(=O)O)c(C)cc1N=Nc1c(O)ccc2cc(S(=O)(=O)O)ccc12`, the result in assay [1], in [3], in assay [4], in assay [5], in [6] and in assay [7] was inactive. The result in assay [8], in [18], in assay [9], in assay [10], in [11] and in [12] was inactive. Besides, the result in assay [13], in [19], in [14], in [15] and in assay [16] was inactive.

For the molecule `O=C(O)CCCCC(=O)O`, the result in assay [1], in assay [2], in [3], in [4], in assay [5] and in assay [6] was inactive. For the same molecule, the outcome in [7], in assay [8], in [9], in assay [10], in assay [11] and in assay [12] was inactive. Moreover, the outcome in assay [13], in [19], in [14], in assay [15] and in assay [16] was inactive.

For `O=C(N[C@@H](Cc1ccccc1)[C@@H](O)C(=O)N1C[C@@H](O)[C@@H](O)C1)c1cc2cc(Cl)ccc2[nH]1`, the molecule was called inactive in assay [1], in assay [3], in [4], in assay [5], in assay [6] and in [7]. Besides, the result in assay [8], in assay [18], in assay [9], in assay [10], in assay [11] and in assay [12] was inactive. For the same molecule, the outcome in assay [13], in assay [19], in assay [14], in assay [15] and in assay [16] was inactive.
